This note sets out measurements from PubChem BioAssay (NCATS).

Structures are written as SMILES. Several values for one entry are separate records, joined by “and”; a condition that tells them apart may be missing. Equal values may be shown once. Records with an inconclusive call do not appear. Activity calls are given as the source filed them. The call rests on the fitted dose curve; in most records, active means well fitted curve in the direction sought with a large enough effect; inconclusive means small, poorly fitted or top-dose-only effect, or another doubt; inactive means no such curve, though single readings can be large; an effect the other way counts as inactive or inconclusive.

In test [1] the target is Cytochrome P450 3A7 (Homo sapiens) (UniProt P24462). As to the kind of experiment: Cytochrome P450 family 3 subfamily A member 7 (CYP3A7) small molecule antagonists: luciferase biochemical qHTS assay (AID 1963596). Further: nearly all actives have a fitted effect of over 40% in size. Further: potency means the concentration at half of the fitted maximal effect. The note with it: P450-Glo CYP3A7 enzyme luminescence, 1 h; series mostly up to 57.4 µM. The gist of the method: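 Luminescence from luciferin released by CYP3A7 from a proluciferin substrate, read 20 min after detection reagent. Compound and enzyme-substrate mix sat 10 min before NADPH regeneration solution; reaction ran 1 h at room temperature.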
Cytochrome P450 3A7 (Homo sapiens), sequence (P24462 whole entry, looked up): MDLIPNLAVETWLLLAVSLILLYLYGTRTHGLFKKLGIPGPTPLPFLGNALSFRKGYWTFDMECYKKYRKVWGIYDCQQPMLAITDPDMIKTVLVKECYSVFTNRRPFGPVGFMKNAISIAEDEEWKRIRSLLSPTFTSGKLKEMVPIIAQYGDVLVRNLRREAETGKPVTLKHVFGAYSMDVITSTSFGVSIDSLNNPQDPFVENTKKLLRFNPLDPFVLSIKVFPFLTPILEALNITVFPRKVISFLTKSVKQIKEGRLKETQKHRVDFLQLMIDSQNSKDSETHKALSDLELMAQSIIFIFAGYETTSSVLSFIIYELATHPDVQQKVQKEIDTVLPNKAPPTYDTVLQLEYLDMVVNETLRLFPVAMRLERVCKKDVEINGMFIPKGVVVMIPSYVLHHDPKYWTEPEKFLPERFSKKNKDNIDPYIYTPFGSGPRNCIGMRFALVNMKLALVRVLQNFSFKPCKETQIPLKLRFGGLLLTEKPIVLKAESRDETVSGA

The nature of test [2]: Viability qHTS for spleen associated tyrosine kinase inhibitor (SYKi) naive MV4-11 cells (AID 1963823). Further: nearly all actives have a fitted effect of over 40% in size. Further: potency means the concentration at half of the fitted maximal effect. The note with it: MV4-11 AML viability, CellTiter-Glo luminescence, 72 h; series mostly up to 45 µM. The gist of the method:
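Read-out: CellTiter-Glo luminescence. Exposure: 72 hr, 37 C, 5% CO2, 95% humidity. Cells: MV4-11 without SYK inhibitor history, 500/well, qHTS format.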

Test [3] in a line: Cellular viability qHTS for adrenocortical cancer (ACC) cell line SW-13 (AID 1963989). Further: nearly all actives have a fitted effect of over 65% in size. Further: potency means the concentration at half of the fitted maximal effect.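 On activity (max response): cells grown in serum-free medium with ITS supplement; on the % scale 0 is the no-effect control and ±100 the full control effect.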 The note with it: SW-13 ACC cells viability, CellTiter-Glo, 48 h; activity (max response): stronger effect = lower value. The gist of the method:
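Here, serum-free SW-13 cultures were dosed up to 46 uM. Following 48 h, ATP-dependent luminescence (CellTiter-Glo) reported viable cells, and logistic modeling produced IC50 values.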
For orientation: In qHTS, concentration-response curves come from the screen itself.

The nature of test [4]: Viability qHTS for spleen associated tyrosine kinase inhibitor (SYKi) drug resistant MV4-11 cells (AID 1963824). Further: nearly all actives have a fitted effect of over 35% in size. Further: potency means the concentration at half of the fitted maximal effect. Conditions: SYKi-resistant MV4-11 viability, CellTiter-Glo, 72 h; series mostly up to 45 µM. Summed up:
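SYK inhibitor-resistant MV4-11 AML cells, 500 per well, added to predispensed compounds and incubated 72 hr at 37 C, 5% CO2. Viability measured by CellTiter-Glo luminescence after 10 min at room temperature.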

Test [5] in a line: Cellular viability qHTS for adrenocortical cancer (ACC) cell line NCI-H295R (AID 1963990). Further: nearly all actives have a fitted effect of over 60% in size. Further: potency means the concentration at half of the fitted maximal effect. The note with it: CellTiter-Glo ATP luminescence, 48 h; series mostly up to 46.1 µM. The gist of the method:
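Viability of NCI-H295R after 48 h of treatment (final up to 46 uM) measured through cellular ATP luminescence.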

Test [6] is described as follows: Quantitative highthroughput screen to assess conditional lethalithy of P12 Ichikawa cells grown in RPMI1640 with untreated serum (RPMI+s) (AID 1963881).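 Further: 100% = DMSO wells and 0% = empty wells without cells; nearly all actives have a fitted effect of over 35% in size.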 Conditions: ATP luminescence, 48 h; Potency: viability; series mostly up to 45.8 µM. The gist of the method: (§1)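 Each medium arm—HPLM with 10% dialyzed FBS, or RPMI1640 with 5 mM glucose and 10% untreated or dialyzed FBS—was screened against an 11-point, 3-fold compound titration for 48 h at 37 °C, with CellTiter-Glo luminescence as endpoint.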

Test [7] in a line: Quantitative highthroughput screen to assess conditional lethalithy of P12 Ichikawa cells grown in Human Plasma-Like Medium with dialyzed fetal bovine serum (HPLM+ds) (AID 1963879). Further: nearly all actives have a fitted effect of over 35% in size. The note with it: ATP luminescence, 48 h; Potency: viability; series mostly up to 45.8 µM. The gist of the method:
as §1

Test [8] is described as follows: Quantitative highthroughput screen to assess conditional lethalithy of SEM cells grown in Human Plasma-Like Medium with dialyzed fetal bovine serum (HPLM+ds) (AID 1963882). Further: nearly all actives have a fitted effect of over 35% in size. Conditions: SEM B-ALL cells in HPLM+ds, CellTiter-Glo viability, 48 h; series mostly up to 45.8 µM. The gist of the method:
as §1
On the technique in general: In ATP-based viability assays light output follows the ATP content of the culture.

Test [9] in a line: Quantitative highthroughput screen to assess conditional lethalithy of SEM cells grown in RPMI1640 with unreated serum (RPMI+s) (AID 1963883). The note with it: SEM B-ALL cells, CellTiter-Glo viability, 48 h; series mostly up to 45.8 µM. Summed up:
as §1

Test [10] can be described thus: Quantitative highthroughput screen to assess conditional lethalithy of P12 Ichikawa cells grown in RPMI1640 with dialyzed fetal bovine serum (RPMI+ds) (AID 1963880). The note with it: ATP luminescence, 48 h; Potency: P12-Ichikawa viability; series mostly up to 45.8 µM. The gist of the method: as §1
A short description of test [11]: Quantitative highthroughput screen to assess conditional lethalithy of SEM cells grown in RPMI1640 with dialyzed fetal bovine serum (RPMI+ds) (AID 1963884). The note with it: SEM B-ALL cells, RPMI+dialyzed FBS, CellTiter-Glo viability, 48 h; series mostly up to 45.8 µM. Summed up:
as §1

Test [12] in a line: Quantitative highthroughput screen to assess conditional lethalithy of NOMO1 cells grown in RPMI1640 with untreated serum (RPMI+s) (AID 1963876). Conditions: NOMO1 AML cells in RPMI+serum, CellTiter-Glo viability, 48 h; series mostly up to 45.8 µM. The gist of the method:
as §1

As to `CCC(C(N)=O)N1CCCC1=O` (stereo unspecified), the Potency entry in test [1] and in test [2] was “inactive” in each case. Besides, the activity (max response) in [3] was -1.47% (inactive).

As to `CC(C)NCC(O)c1ccccc1Cl` (stereo unspecified), the Potency entry in [1], in test [4] and in test [5] was “inactive” throughout.

In the case of `O=C1CN=C(c2cccc(Br)c2)c2oc3ccccc3c2N1`, the Potency result in test [1] was “inactive”. For the same compound, the Potency in [4] was 7.31 µM (active).

As to `C[C@]12CC[C@H]3[C@@H](CC=C4C[C@@H](O)CC[C@@]43C)[C@@H]1CC[C@@H]2O`, the Potency result in [1] is “inactive”. In test [3], the activity (max response) was 5.93% (inactive).

On to `COc1ccc(C(CN(C)C)C2(O)CCCCC2)cc1` (stereo unspecified), for which the Potency result in [1], in test [4] and in [6] was “inactive” throughout. Moreover, the activity (max response) in [3] is 0.648% (inactive).

In the case of `CCC1(c2cccc(O)c2)CCCCN(C)C1` (stereo unspecified), the Potency result in test [1], in test [4] and in test [5] was “inactive” each time. The activity (max response) in test [3] is -10.4% (inactive).

For the compound `O=c1[nH]oc2c1CCNC2`, the Potency entry in test [1], in test [2], in test [4] and in test [5] was “inactive” in each case.

Consider `CCN(CC)C(=O)c1ccc(C2=CC3(CCNCC3)Oc3cccc(O)c32)cc1`, for which the Potency result in test [1], in test [7], in [6], in test [8], in test [9] and in test [5] was “inactive” each time.

On to `c1ccc(N2CCNCC2)cc1`, for which the Potency result in test [1], in [4] and in test [5] was “inactive” in each case. Also, the activity (max response) in test [3] is 12.6% (inactive).

For the compound `COCCOCCO`, the Potency entry in [1], in test [4] and in test [5] was “inactive” in each case. In addition, the activity (max response) in [3] is -1.21% (inactive).

Take `C[C@H](NC(=O)Cc1cc(F)cc(F)c1)C(=O)N[C@@H]1N=C(c2ccccc2)c2ccccc2N(C)C1=O`: the Potency entry in test [1] and in [4] was “inactive” each time.

For `C[C@@H](C1CC[C@@]2(O)C3=CC(=O)[C@@H]4C[C@@H](O)[C@@H](O)C[C@]4(C)[C@H]3CC[C@]12C)[C@H](O)CCC(C)(C)O` (stereo partly specified), the Potency entry in test [1], in test [2] and in test [5] was “inactive” throughout. In addition, the activity (max response) in test [3] is -1.09% (inactive).

`CC[N+]1(CC)CCC(OC(=O)C(O)(c2ccccc2)c2ccccc2)C1` (stereo unspecified): the Potency result in [1], in test [4] and in test [5] was “inactive” each time. Moreover, in [3], the activity (max response) is 5.92% (inactive).

`CCCCn1cc(C(=O)c2cccc3ccccc23)c2ccccc21`: the Potency result in test [1] was “inactive”. Further, in test [4], the Potency was 18.4 µM (active).

`COc1ccccc1N1CCNCC1`: the Potency result in test [1], in [2] and in test [5] was “inactive” in each case. Besides, the activity (max response) in test [3] was -19.4% (inactive).

On to `CCCCC(CC)COC(=O)c1ccccc1C(=O)OCC(CC)CCCC` (stereo unspecified), for which the Potency result in test [1] was “inactive”. Also, the activity (max response) in test [3] is 14% (inactive).

Turning to `Nc1ccccc1C(=O)OCC(O)CO` (stereo unspecified), in [1], the Potency entry is “inactive”. Moreover, the activity (max response) in [3] was 6.9% (inactive).

Turning to `C[C@H](N)[C@H](O)c1ccc(O)c(O)c1`, the Potency result in test [1], in [4] and in test [5] was “inactive” in each case. Also, the activity (max response) in test [3] is 5.15% (inactive).

Take `OCCOc1ccccc1`: the Potency result in test [1], in test [4] and in test [5] was “inactive” throughout. The activity (max response) in test [3] is 8.17% (inactive).

As for `CN1C(=O)CCS(=O)(=O)C1c1ccc(Cl)cc1` (stereo unspecified), the Potency result in test [1], in [2], in test [7], in test [10], in [8] and in test [11] was “inactive” each time. Besides, in [5], the Potency result is “inactive”.

Consider `COCC1(CO)C(=O)C2CCN1CC2` (stereo unspecified), for which the Potency result in test [1] is “inactive”. In [12], the Potency is 20900 nM (active). Also, in [3], the activity (max response) is 9.27% (inactive).

`C1CCC(NC2CCCCC2)CC1`: the Potency entry in [1], in test [2], in test [4] and in test [5] was “inactive” in each case.

Consider `Nc1ccccc1C(=O)O`, for which the Potency entry in test [1], in [2] and in [5] was “inactive” in each case.

On to `C[C@H]1O[C@@H](O[C@H]2[C@@H](O)C[C@H](O[C@H]3[C@@H](O)C[C@H](O[C@H]4CC[C@@]5(C)[C@H](CC[C@@H]6[C@@H]5CC[C@]5(C)[C@@H](C7=CC(=O)OC7)CC[C@]65O)C4)O[C@@H]3C)O[C@@H]2C)C[C@H](O)[C@@H]1O`, for which the Potency entry in [1] is “inactive”. Besides, the Potency in test [4] is 47.3 nM (active) and 38.5 nM (active); in [3] it was 18.4 nM (active); in test [5], 65.1 nM (active).

Take `CC(C)[C@@H](CN1CC[C@@](C)(c2cccc(O)c2)[C@@H](C)C1)NC(=O)[C@H]1Cc2ccc(O)cc2CN1`: in test [1], the Potency result is “inactive”. Moreover, the Potency in [4] is 16.4 µM (active).

`CN1C(=O)[C@@H](NC(=O)c2cc3ccccc3[nH]2)N=C(c2ccccc2)c2ccccc21`: the Potency result in test [1] and in [5] was “inactive” throughout. In addition, in [4], the Potency was 4.22 µM (active). Besides, the activity (max response) in [3] is -6.85% (inactive).

For `C[N+](C)(C)CCOC(=O)C(O)(c1ccccc1)c1ccccc1`, the Potency entry in test [1], in test [2] and in [5] was “inactive” each time. Also, in test [3], the activity (max response) is -5.79% (inactive).

Turning to `Oc1ccc2c3c1O[C@H]1[C@@H](O)C=C[C@H]4[C@@H](C2)NCC[C@@]341`, the Potency result in test [1] and in test [2] was “inactive” in each case. The activity (max response) in test [3] is -14.8% (inactive).

Take `NC(=O)CN1CCCC1=O`: the Potency result in [1] and in [2] was “inactive” each time. In test [3], the activity (max response) was 11.9% (inactive).

Take `OCCCCC#Cc1cncc(OC[C@@H]2CCN2)c1`: the Potency result in test [1] and in test [4] was “inactive” in each case.

As for `CC1OC(C)OC(C)O1` (stereo unspecified), the Potency result in test [1], in test [2] and in test [5] was “inactive” each time. Moreover, the activity (max response) in test [3] was 14% (inactive).

`Cc1ccc([N+](=O)[O-])[c]2c1[O][Hg]2`: the Potency in test [1] was 617 nM (active); in test [2], 94.4 nM (active); in test [3], 231 nM (active).

In the case of `CN(C(=O)Cc1ccccc1)C(CN1CCCC1)c1ccccc1` (stereo unspecified), the Potency result in [1] and in [4] was “inactive” in each case.

Take `C[C@@H](CN1CCC(n2c(=O)[nH]c3cc(Br)ccc32)CC1)NC(=O)[C@@H]1C[C@H]1c1ccccc1`: in [1], the Potency entry was “inactive”. In test [4], the Potency is 6.51 µM (active).

In the case of `CCCCCCC1C(=O)O[C@H](C)[C@H](NC(=O)c2cccc(NC=O)c2O)C(=O)O[C@@H](C)[C@@H]1OC(=O)CC(C)C` (stereo partly specified), the results for the Potency in [2] and in test [4] were 517 nM (active) and 0.291 µM (active), respectively.

For the compound `COC(=O)C12C(=O)C(C)(O)C(=O)C1(C)C(C)=CC1C34CCC(OC3=O)C(C)(C)C4CCC12C` (stereo unspecified), the Potency entry in [2] is “inactive”.

As to `CCC(C)/C=C(C)/C=C/C1=CC2=C(Cl)C(=O)C(C)(OC(C)=O)C(=O)C2=CO1` (stereo unspecified), the Potency result in test [2] was “inactive”. Also, the Potency in [4] was 8.05 µM (active).

Take `CC[C@H]1CN2CC[C@H]1C[C@@H]2[C@@H](O)c1ccnc2ccc(OC)cc12`: the Potency entry in test [2] and in test [4] was “inactive” each time.
